Measurements: PubChem BioAssay (EPA / NIEHS)
Active and inactive are the calls of the source. The calls were made as follows: active = hit-call score of the fitted dose curve at least 0.9, where 1 is the maximum; inactive = score below 0.9.

Legend:
Conditions in all cases: mRNA level, 48 h; actives raise or lower the signal
CYP2E1 (gene 1571) = test: LTEA_HepaRG_CYP2E1: Life Technologies and Expression Analysis (LTEA) Assay for CYP2E1 using HepaRG (AID 2283485)
Method in brief: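 Readout is qRT-PCR of CYP2E1 mRNA, normalized to three housekeeping genes and fitted bidirectionally against 0.5% DMSO. HepaRG cells were dosed 48 h at eight concentrations, highest 100 uM with half-log dilutions.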

CYP4A11 (gene 1579) = test: LTEA_HepaRG_CYP4A11: Life Technologies and Expression Analysis (LTEA) Assay for CYP4A11 using HepaRG (AID 2283486)
Method in brief: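 Readout is CYP4A11 transcript level by qRT-PCR, normalized to three housekeeping genes and fitted bidirectionally against 0.5% DMSO. Human HepaRG cells were treated 48 h, in duplicate, with an 8-point half-log series topping at 100 uM.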

[1] = read-out: Cytochrome P450 3A4 (Homo sapiens) (UniProt P08684); test: LTEA_HepaRG_CYP3A4: Life Technologies and Expression Analysis (LTEA) Assay for CYP3A4 using HepaRG (AID 2283487)
Method in brief: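 CYP3A4 transcript measured by TaqMan qRT-PCR and normalized to three housekeeping genes after 48 h chemical exposure of human HepaRG cells. Top concentration 100 uM, half-log steps, 0.5% DMSO vehicle; gain or loss fitted against DMSO baseline.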

[2] = read-out: DNA damage-inducible transcript 3 (DDIT3), DDIT3 (gene 1649); test: LTEA_HepaRG_DDIT3: Life Technologies and Expression Analysis (LTEA) Assay for DNA damage-inducible transcript 3 (DDIT3) using HepaRG (AID 2283488)
Method in brief: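 Cells are human HepaRG liver cells treated for 48 h with eight half-log concentrations up to 100 uM in 0.5% DMSO. Transcript levels come from qRT-PCR normalized to three housekeeping genes, with activity fitted in both directions relative to vehicle.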

[3] = read-out: Pro-epidermal growth factor (Homo sapiens) (UniProt P01133); test: LTEA_HepaRG_EGF: Life Technologies and Expression Analysis (LTEA) Assay for Epidermal growth factor (EGF) using HepaRG (AID 2283489)
Method in brief: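 EGF transcript measured by Fluidigm TaqMan qRT-PCR with three housekeeping genes for normalization, 48 h after dosing HepaRG cultures in duplicate (top 100 uM, half-log steps, 0.5% DMSO vehicle). Gain or loss relative to DMSO fitted.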

[4] = read-out: Early growth response protein 1 (EGR1) transcription factor, EGR1 (gene 1958); test: LTEA_HepaRG_EGR1: Life Technologies and Expression Analysis (LTEA) Assay for Early growth response protein 1 (EGR1) transcription factor using HepaRG (AID 2283490)
Method in brief: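 EGR1 transcript levels quantified by qRT-PCR (Fluidigm arrays) against three housekeeping genes after 48 h chemical exposure of HepaRG cells. Eight-point half-log series topping at 100 uM, 0.5% DMSO vehicle, analyzed for gain or loss.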

[5] = read-out: Ezrin (EZR), EZR (gene 7430); test: LTEA_HepaRG_EZR: Life Technologies and Expression Analysis (LTEA) Assay for Ezrin (EZR) using HepaRG (AID 2283491)
Method in brief: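 HepaRG, 48 h chemical exposure, 8-pt half-log series from 100 uM, 0.5% DMSO vehicle, duplicates. Read-out: EZR mRNA by TaqMan qRT-PCR (Fluidigm array), housekeeping-normalized; bidirectional curve fit vs DMSO baseline.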

[6] = read-out: Cytochrome P450 3A7 (Homo sapiens) (UniProt P24462); test: LTEA_HepaRG_CYP3A7: Life Technologies and Expression Analysis (LTEA) Assay for CYP3A7 using HepaRG (AID 2283492)
Method in brief: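 CYP3A7 transcript measured by qRT-PCR (ACTB, GAPDH, POLR2A normalization) after 48 h chemical exposure of HepaRG cells in duplicate. Eight half-log concentrations, maximum 100 uM, 0.5% DMSO vehicle; bidirectional curve fitting against DMSO baseline.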

CYP3A5 (gene 1577) = test: LTEA_HepaRG_CYP3A5: Life Technologies and Expression Analysis (LTEA) Assay for CYP3A5 using HepaRG (AID 2283493)
Method in brief: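 Human HepaRG hepatic cells receive 48 h chemical treatment at eight concentrations (half-log steps from 100 uM) in 0.5% DMSO. Expression of CYP3A5 is quantified by Fluidigm qRT-PCR and normalized to three reference genes.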

[7] = read-out: Fatty Acid-Binding Protein 1 (FABP1), FABP1 (gene 2168); test: LTEA_HepaRG_FABP1: Life Technologies and Expression Analysis (LTEA) Assay for Fatty Acid-Binding Protein 1 (FABP1) using HepaRG (AID 2283494)
Method in brief: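 FABP1 expression by TaqMan qRT-PCR, normalised to three housekeeping genes, in HepaRG cells after 48 h chemical treatment. Eight-point half-log series topping at 100 uM in 0.5% DMSO, duplicates; gain or loss fitted relative to vehicle.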

[8] = read-out: Cytochrome P450 4A22 (Homo sapiens) (UniProt Q5TCH4); test: LTEA_HepaRG_CYP4A22: Life Technologies and Expression Analysis (LTEA) Assay for Cytochrome P450 4A22 (CYP4A22) using HepaRG (AID 2283495)
Method in brief: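 Gene expression measured by qRT-PCR against three housekeeping genes (ACTB, GAPDH, POLR2A), with gain or loss fitted relative to 0.5% DMSO vehicle. HepaRG cultures received 48 h chemical treatment, top concentration 100 uM, half-log steps, duplicate wells.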

[9] = read-out: Cytochrome P450 7A1 (Homo sapiens) (UniProt P22680); test: LTEA_HepaRG_CYP7A1: Life Technologies and Expression Analysis (LTEA) Assay for Cytochrome P450 7A1 (CYP7A1) using HepaRG (AID 2283496)
Method in brief: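 HepaRG, 48 h exposure, 8-pt half-log series from 100 uM, 0.5% DMSO vehicle, duplicates. Readout: TaqMan qRT-PCR mRNA vs three housekeeping genes; bidirectional curve fit against DMSO baseline.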

[10] = read-out: Glutathione S-Transferase (GSTA2), GSTA2 (gene 2939); test: LTEA_HepaRG_GSTA2: Life Technologies and Expression Analysis (LTEA) Assay for Glutathione S-Transferase (GSTA2) using HepaRG (AID 2283497)
Method in brief: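 GSTA2 transcript levels came from Fluidigm TaqMan qRT-PCR normalized to three housekeeping genes, fitted in both directions against DMSO. HepaRG cultures received chemicals for 48 h in serum-free induction medium (0.5% DMSO), 8 half-log concentrations up to 100 uM, duplicate.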

[11] = read-out: Glutamate-cysteine ligase catalytic (GCLC), GCLC (gene 2729); test: LTEA_HepaRG_GCLC: Life Technologies and Expression Analysis (LTEA) Assay for Glutamate-cysteine ligase catalytic (GCLC) using HepaRG (AID 2283498)
Method in brief: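 Expression by TaqMan qRT-PCR, normalized to three housekeeping genes (ACTB, GAPDH, POLR2A), with up- or down-regulation fitted against DMSO. HepaRG cells dosed in duplicate for 48 h with 8 half-log concentrations up to 100 uM, vehicle 0.5% DMSO.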

[12] = read-out: growth arrest and DNA damage 45 (GADD45G), GADD45G (gene 10912); test: LTEA_HepaRG_GADD45G: Life Technologies and Expression Analysis (LTEA) Assay for growth arrest and DNA damage 45 (GADD45G) using HepaRG (AID 2283499)
Method in brief: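 GADD45G transcript level by qRT-PCR (housekeeping-normalized: ACTB, GAPDH, POLR2A) after 48 h chemical treatment of a single HepaRG lot in serum-free induction medium; eight-point half-log series up to 100 uM in 0.5% DMSO, duplicates, up- or down-regulation scored.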

[13] = read-out: Heat shock 70 kDa protein 1 (HSPA1A), gene 3303; test: LTEA_HepaRG_HSPA1A: Life Technologies and Expression Analysis (LTEA) Assay for Heat shock 70 kDa protein 1 (HSPA1A) using HepaRG (AID 2283502)
Method in brief: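 Cells were plated and cultured for 48 h, then switched to serum-free induction medium. Chemicals were added at eight half-log concentrations up to 100 uM for 48 h. RNA was then isolated and HSPA1A measured by qRT-PCR with bidirectional curve fitting against DMSO.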

[14] = read-out: Hypoxia-inducible factor 1-alpha (Homo sapiens) (UniProt Q16665); test: LTEA_HepaRG_HIF1A: Life Technologies and Expression Analysis (LTEA) Assay for Hypoxia-inducible factor 1 (HIF1A) Trancription factor using HepaRG (AID 2283503)
Method in brief: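 HIF1A transcript level read by qRT-PCR (ACTB, GAPDH, POLR2A normalization) after 48 h chemical exposure of HepaRG cultures. Eight half-log concentrations, top 100 uM, 0.5% DMSO vehicle, duplicates; bidirectional curve fit against DMSO baseline.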

[15] = read-out: 3-Hydroxy-3-Methylglutaryl-CoA Synthase 2 (HMGCS2), HMGCS2 (gene 3158); test: LTEA_HepaRG_HMGCS2: Life Technologies and Expression Analysis (LTEA) Assay for 3-Hydroxy-3-Methylglutaryl-CoA Synthase 2 (HMGCS2) using HepaRG (AID 2283504)
Method in brief: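 Readout is HMGCS2 transcript by qRT-PCR, housekeeping-normalised (ACTB/GAPDH/POLR2A) and fitted bidirectionally against 0.5% DMSO. Differentiated HepaRG cells received chemicals 48 h, duplicate wells, eight half-log concentrations topping at 100 uM.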

[16] = read-out: Glutathione S-transferase M3 (GSTM3), GSTM3 (gene 2947); test: LTEA_HepaRG_GSTM3: Life Technologies and Expression Analysis (LTEA) Assay for Glutathione S-transferase M3 (GSTM3) using HepaRG (AID 2283501)
Method in brief: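 GSTM3 transcript levels came from Fluidigm TaqMan qRT-PCR normalized to three housekeeping genes, fitted in both directions against DMSO. HepaRG cultures received chemicals for 48 h in serum-free induction medium (0.5% DMSO), 8 half-log concentrations up to 100 uM, duplicate.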

Sequence of Cytochrome P450 3A7 (Homo sapiens) (P24462 whole entry, looked up): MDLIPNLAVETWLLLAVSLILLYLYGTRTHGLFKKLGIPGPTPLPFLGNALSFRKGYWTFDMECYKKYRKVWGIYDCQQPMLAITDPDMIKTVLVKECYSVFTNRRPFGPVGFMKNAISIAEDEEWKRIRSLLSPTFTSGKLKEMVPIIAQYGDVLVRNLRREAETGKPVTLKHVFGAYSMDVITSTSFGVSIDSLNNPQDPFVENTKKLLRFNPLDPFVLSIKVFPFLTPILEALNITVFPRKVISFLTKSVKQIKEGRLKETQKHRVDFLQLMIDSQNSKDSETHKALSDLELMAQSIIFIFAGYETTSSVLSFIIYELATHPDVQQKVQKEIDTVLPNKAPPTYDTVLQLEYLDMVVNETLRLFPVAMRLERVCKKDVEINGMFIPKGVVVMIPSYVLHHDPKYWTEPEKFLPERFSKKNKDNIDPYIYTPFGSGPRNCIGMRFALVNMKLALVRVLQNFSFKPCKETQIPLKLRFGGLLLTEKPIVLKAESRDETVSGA
Sequence of Hypoxia-inducible factor 1-alpha (Homo sapiens) (Q16665 whole entry, looked up): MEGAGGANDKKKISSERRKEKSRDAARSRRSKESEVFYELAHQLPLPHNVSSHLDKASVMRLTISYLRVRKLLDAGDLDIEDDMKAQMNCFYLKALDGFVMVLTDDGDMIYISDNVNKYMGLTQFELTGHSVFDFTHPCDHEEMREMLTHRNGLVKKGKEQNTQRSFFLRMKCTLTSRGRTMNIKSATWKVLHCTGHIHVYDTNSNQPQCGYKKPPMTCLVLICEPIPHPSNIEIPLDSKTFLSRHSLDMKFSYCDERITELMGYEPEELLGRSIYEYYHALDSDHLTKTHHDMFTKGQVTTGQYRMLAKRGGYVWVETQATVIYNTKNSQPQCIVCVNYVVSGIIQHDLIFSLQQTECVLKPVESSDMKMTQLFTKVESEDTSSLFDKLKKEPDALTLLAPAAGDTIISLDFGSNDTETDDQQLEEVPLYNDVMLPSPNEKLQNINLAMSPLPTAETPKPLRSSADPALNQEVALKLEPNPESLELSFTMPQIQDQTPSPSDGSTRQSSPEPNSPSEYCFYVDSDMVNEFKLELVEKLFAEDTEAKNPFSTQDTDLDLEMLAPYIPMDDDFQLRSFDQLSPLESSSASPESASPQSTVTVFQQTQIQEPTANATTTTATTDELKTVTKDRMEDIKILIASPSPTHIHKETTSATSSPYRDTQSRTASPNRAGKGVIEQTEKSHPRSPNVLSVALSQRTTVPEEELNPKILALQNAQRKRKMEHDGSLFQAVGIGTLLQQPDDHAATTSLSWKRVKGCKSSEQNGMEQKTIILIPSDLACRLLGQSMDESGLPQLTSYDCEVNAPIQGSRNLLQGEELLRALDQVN
Sequence of Cytochrome P450 3A4 (Homo sapiens) (P08684 whole entry, looked up): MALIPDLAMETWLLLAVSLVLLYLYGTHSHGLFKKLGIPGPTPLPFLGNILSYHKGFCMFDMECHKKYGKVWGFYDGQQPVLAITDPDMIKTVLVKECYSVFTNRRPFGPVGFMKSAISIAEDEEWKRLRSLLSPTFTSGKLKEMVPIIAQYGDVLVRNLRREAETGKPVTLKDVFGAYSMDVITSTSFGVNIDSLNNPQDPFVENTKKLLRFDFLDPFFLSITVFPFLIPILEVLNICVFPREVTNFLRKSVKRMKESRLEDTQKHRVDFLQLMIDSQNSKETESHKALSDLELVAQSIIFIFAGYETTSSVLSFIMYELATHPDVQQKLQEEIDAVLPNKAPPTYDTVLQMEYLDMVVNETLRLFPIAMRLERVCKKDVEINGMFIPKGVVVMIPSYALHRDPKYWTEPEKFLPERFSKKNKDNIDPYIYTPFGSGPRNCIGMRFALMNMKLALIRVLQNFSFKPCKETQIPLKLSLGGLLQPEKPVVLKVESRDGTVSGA

## OC(CCl)CCl
CYP2E1 (gene 1571)
  outcome: inactive
CYP4A11 (gene 1579)
  outcome: inactive
[1]
  outcome: inactive
[2]
  outcome: inactive
[3]
  outcome: inactive
[4]
  outcome: inactive
[5]
  outcome: inactive
[6]
  outcome: inactive
CYP3A5 (gene 1577)
  outcome: inactive
[7]
  outcome: inactive
[8]
  outcome: inactive
[9]
  outcome: inactive
[10]
  outcome: inactive
[11]
  outcome: inactive
[12]
  outcome: inactive
[13]
  outcome: inactive
[14]
  outcome: inactive
[15]
  outcome: inactive

## O=C(O)c1ccc2c(c1)nc(C(=O)NC1CCN(C3CC3)CC1)n2Cc1cc(-c2ccc(Cl)s2)on1
CYP2E1 (gene 1571)
  outcome: inactive
CYP4A11 (gene 1579)
  outcome: inactive
[1]
  outcome: inactive
[2]
  outcome: inactive
[3]
  outcome: inactive
[4]
  outcome: inactive
[5]
  outcome: inactive
[6]
  outcome: inactive
CYP3A5 (gene 1577)
  outcome: inactive
[7]
  outcome: inactive
[8]
  outcome: inactive
[9]
  outcome: inactive
[10]
  outcome: inactive
[11]
  outcome: inactive
[12]
  outcome: inactive
[13]
  outcome: inactive
[14]
  outcome: inactive
[15]
  outcome: inactive

## OCCNCCO
CYP2E1 (gene 1571)
  AC50: 45 µM (active)
CYP4A11 (gene 1579)
  outcome: inactive
[1]
  outcome: inactive
[2]
  outcome: inactive
[3]
  outcome: inactive
[4]
  outcome: inactive
[5]
  outcome: inactive
[6]
  outcome: inactive
CYP3A5 (gene 1577)
  outcome: inactive
[7]
  AC50: 45.6 µM (active)
[8]
  outcome: inactive
[9]
  AC50: 50 µM (active)
[10]
  AC50: 63.4 µM (active)
[11]
  outcome: inactive
[12]
  outcome: inactive
[13]
  outcome: inactive
[14]
  AC50: 50 µM (active)
[15]
  AC50: 75 µM (active)

## OCC(CO)(CO)CO
CYP2E1 (gene 1571)
  outcome: inactive
CYP4A11 (gene 1579)
  outcome: inactive
[1]
  outcome: inactive
[2]
  outcome: inactive
[4]
  outcome: inactive
[5]
  outcome: inactive
[6]
  outcome: inactive
CYP3A5 (gene 1577)
  outcome: inactive
[7]
  outcome: inactive
[8]
  outcome: inactive
[9]
  outcome: inactive
[10]
  outcome: inactive
[11]
  outcome: inactive
[12]
  outcome: inactive
[13]
  outcome: inactive
[14]
  outcome: inactive
[15]
  outcome: inactive

## OCc1ccccc1
CYP2E1 (gene 1571)
  outcome: inactive
CYP4A11 (gene 1579)
  outcome: inactive
[1]
  outcome: inactive
[2]
  outcome: inactive
[3]
  outcome: inactive
[4]
  outcome: inactive
[5]
  outcome: inactive
[6]
  outcome: inactive
CYP3A5 (gene 1577)
  outcome: inactive
[7]
  outcome: inactive
[8]
  outcome: inactive
[9]
  outcome: inactive
[10]
  outcome: inactive
[11]
  outcome: inactive
[12]
  outcome: inactive
[13]
  outcome: inactive
[14]
  outcome: inactive
[15]
  outcome: inactive

## CC1(C)C(=O)N(Cl)C(=O)N1Cl
CYP2E1 (gene 1571)
  outcome: inactive
CYP4A11 (gene 1579)
  outcome: inactive
[1]
  outcome: inactive
[2]
  outcome: inactive
[3]
  outcome: inactive
[4]
  outcome: inactive
[5]
  outcome: inactive
[6]
  outcome: inactive
CYP3A5 (gene 1577)
  outcome: inactive
[7]
  outcome: inactive
[8]
  outcome: inactive
[9]
  outcome: inactive
[10]
  outcome: inactive
[11]
  outcome: inactive
[12]
  outcome: inactive
[13]
  outcome: inactive
[14]
  outcome: inactive
[15]
  outcome: inactive

## CC(C)C(=O)Nc1ccc([N+](=O)[O-])c(C(F)(F)F)c1
CYP2E1 (gene 1571)
  AC50: 43.9 µM (active)
CYP4A11 (gene 1579)
  AC50: 50.4 µM (active)
[2]
  AC50: 87.5 µM (active)
[3]
  AC50: 50 µM (active)
[4]
  AC50: 81.9 µM (active)
[5]
  outcome: inactive
CYP3A5 (gene 1577)
  outcome: inactive
[7]
  AC50: 37.9 µM (active)
[8]
  AC50: 41.7 µM (active)
[9]
  AC50: 67.6 µM (active)
[10]
  AC50: 65.8 µM (active)
[11]
  outcome: inactive
[12]
  AC50: 85.6 µM (active)
[16]
  AC50: 50 µM (active)
[13]
  outcome: inactive
[15]
  AC50: 72.8 µM (active)
